Among the data in PubChem BioAssay (NCI) are growth values, retold here.

About 83,000 compounds went through this panel and 20% of them were active in at least one assay; those are over-represented in the sample as a whole.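 Interpretation: 100, growth as untreated; towards 0, rising growth inhibition; 0, no net growth; 0 to -100, cell death. Compounds scoring below 10 were considered active.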 Calls of active or inactive are those of the source.

The experiment deals with MDA-MB-468 breast. Put plainly: NCI-60 one-dose screen, 48 h (100 = growth as untreated, 0 = no growth, -100 = all killed). As to conditions: 10 µM unless noted.
With `O=C1CS/C(=N\Nc2cc(=O)[nH]c3ccccc23)N1c1ccccc1`, the growth was 96.9% (inactive). For `CN(C)CCOc1nc2c3ccncc3cc(-c3cccc(Cl)c3)c2c2cnccc12` the value was 38.3% (inactive); for `S=c1[nH]c(=S)c2c(-c3ccccc3)c(-c3ccccc3)oc2[nH]1`, 96.7% (inactive); for `CC1(C)CC(=O)C2=C(C1)OC1=C(C(=O)CC(C)(C)C1)C2c1ccc(OCc2cn(-c3ccc(F)cc3F)nn2)cc1`, 103% (inactive). Take `O=C(NO)c1ccc(CNc2cccc3nc(C4CC4)n(-c4ccccc4)c(=O)c23)cc1`: the growth is 22.3% (inactive). `COc1ccc(C(Cc2ccccc2)NCCN2CCOCC2)cc1` (stereo not given): the growth is 99.6% (inactive). For the compound `COc1cc2oc(-c3cccc(C(=O)Nc4ccc(Br)cc4)c3)cc(=O)c2c(OC)c1OC`, the growth is 64.3% (inactive).

For the compound `Cc1c(-c2ccc(O)cc2)n(Cc2ccc(OCCN3CCCCCC3)cc2)c2ccc(O)cc12`, the growth was 74% (inactive). Regarding `NC1=NC(c2cccc(Br)c2)c2sc3ccc(Cl)cc3c2N1` (stereo not given), the growth was 87.4% (inactive). As to `COC(=O)C(=Cc1ccccc1[N+](=O)[O-])C(=O)OC`, the growth was 20.2% (inactive). To `CC(C)c1ccc(C(=O)Nc2sc3cc(O)ccc3c2C#N)cc1` belongs 12.5% (inactive). Consider `CC1(C)CC[C@]2(C(=O)O)CC[C@]3(C)C(=CC[C@@H]4[C@@]5(C)CC[C@H](NOCCCN)C(C)(C)[C@@H]5CC[C@]43C)[C@@H]2C1`, for which the growth was -45.6% (active). Take `O=C1OCC2=C1C(c1cccc(C(F)(F)F)c1)c1cc3c(cc1N2CCO)OCCO3` (stereo not given): the growth is 13.5% (inactive). Turning to `COc1ccc(Cn2cc(COc3ccc4c5ccnc(C)c5n(CCCc5ccccc5)c4c3)nn2)cc1`, the growth is 62.5% (inactive).

Take `CNC(=O)c1cc(Oc2ccc3nc(NC(=O)Nc4ccc(Cl)c(Cl)c4)sc3c2)ccn1`: the growth was 68.3% (inactive).

In the case of `CCOC(=O)c1cn2ncnc(Oc3ccc(NC(=O)NCCN(C)C)c(Cl)c3)c2c1C`, the growth was 67.4% (inactive).

For the compound `Cc1ccc(N2C(=O)CCC2=O)cc1`, the growth is 103% (inactive).

For the compound `C=C1c2c(C)nn(-c3ccc(OC)cc3)c2N(C)C23C[C@@H]1C1(C)c4c(C)nn(-c5ccc(OC)cc5)c4N(C)C(C)(C[C@H]12)C3` (stereo not given in full), the growth is 31.9% (inactive). Take `O=C1C=CC2(NN=C(c3ccccc3)N2c2ccc(Cl)cc2)c2cccc(O)c21` (stereo not given): the growth is 47.6% (inactive). For `Cc1cc2nc3c4cccc(O)c4n(CCN(C)C)c3nc2cc1C` the value was 0.835% (active); for `N#Cc1nnn(-c2ccc(S(N)(=O)=O)cc2)c1NC(=O)CCl`, 98.7% (inactive); for `CCc1cc2c(cc1Cl)nc1c(=O)[nH]c(=O)nc-1n2CCOCC(C)C`, 43.8% (inactive). `Cc1ncc(C(=O)Nc2ccc(CN3CCN(C)CC3)c(C(F)(F)F)c2)cc1C#Cc1c(N)ncc2ccc(C#N)cc12`: the growth was 98.5% (inactive).

Consider `COC(=O)N/N=C/c1c[n+]([O-])c2ccccc2[n+]1[O-]`, for which the growth was 110% (inactive).

For `O=C(c1ccccc1)N1N=C(c2ccc(-n3ccc(C(F)(F)F)n3)cc2)CC1c1ccc[nH]1` (stereo not given), the growth was 86% (inactive). For `COc1ccc(-c2cc3c(OC)c(OC)c(OC)cc3oc2=O)cc1` the value was 23.6% (inactive); for `CCCCCCC(CC#N)(CCC)CCCC` (stereo not given), 101% (inactive). As to `COc1ccc(Oc2nc(Nc3ccc(N4CCOCC4)cc3)ncc2NC(=O)c2cccc(C(F)(F)F)c2)cc1`, the growth was 93% (inactive). Take `COc1cc2cc(Oc3ccc(NC(=O)c4cccc(C(F)(F)F)c4)cc3)c(C)nc2cc1OC`: the growth is 9.35% (active).

In the case of `c1coc2occoc=2o1`, the growth is 98.6% (inactive).

Consider `CC(=O)c1nnn(-c2c(C(=O)n3nc(C)cc3C)sc(=S)n2-c2ccccc2)c1C`, for which the growth is 96.8% (inactive). With `CCOc1ccccc1NC(=O)CCl`, the growth is 79.4% (inactive). For `CC1=C(C)C(=O)C(Nc2cccc(C(=O)OC(C)(C)C)c2)=C(Br)C1=O`, the growth was -54% (active).

Consider `CC(=O)N1c2ccccc2NC2=C(C(=O)N(C)C2(C)C)C1C` (stereo not given), for which the growth is 19.2% (inactive). In the case of `COc1cc(CN(c2ccc(Cl)cc2)C2OC(=O)c3ccccc32)cc(OC)c1OC` (stereo not given), the growth was 16.8% (inactive). To `O=C(NCCCNc1cc(-c2cn(-c3ccccc3)nc2-c2cccc(O)c2)ccn1)Nc1cc(C(F)(F)F)cc(C(F)(F)F)c1` belongs 70.4% (inactive); to `CCCCCCCCCCCCCCCC[N+]1(C)CCN(SN2CC[N+](C)(CCCCCCCCCCCCCCCC)CC2)CC1`, 52.2% (inactive); to `O=C(Nc1cccc(Cl)c1)Nc1cc2ncncc2cc1OCc1cccc(F)c1`, -2.43% (active).

Regarding `Nc1nc(NC(=O)Nc2ccc(C(=O)O)cc2)nn1-c1ccc(S(N)(=O)=O)cc1`, the growth is 91.6% (inactive). For `CN(C)CCCN1c2ccccc2Sc2ccc(C(F)(F)F)cc21` the value was -76.9% (active).
